{"source": "paper PMC11062922", "about": "(Nature Chemical Biology, 2023)", "set-up_in_all_cases": "species or system human, MV4-11 + K-562 + COLO205 + SK-N-BE2 + OVCAR-8", "key": {"CDC42": {"tested_on": "CDC42", "conditions": "read-out: apparent Kd, n = 1"}, "CDK6": {"tested_on": "CDK6", "conditions": "read-out: apparent Kd; compound concentrations: 100 nM and 1000 nM (sheet 'Samples'), CATDS: 0.35899533679328099; n = 1"}, "MAP2K1": {"tested_on": "MAP2K1", "conditions": "read-out: apparent Kd; compound concentrations: 100 nM and 1000 nM (sheet 'Samples'), CATDS: 0.31550250727948498; n = 1"}, "CDC42BPG": {"tested_on": "CDC42BPG", "conditions": "read-out: apparent Kd, compound concentrations: 100 nM and 1000 nM (sheet 'Samples'), n = 1"}, "GAK": {"tested_on": "GAK", "conditions": "read-out: apparent Kd, n = 1"}, "MAPK10": {"tested_on": "MAPK10", "conditions": "read-out: apparent Kd; compound concentrations: 100 nM and 1000 nM (sheet 'Samples'), CATDS: 0.12548752602980501; n = 1"}, "MAPK14": {"tested_on": "MAPK14", "conditions": "read-out: apparent Kd; compound concentrations: 100 nM and 1000 nM (sheet 'Samples'), CATDS: 0.192952593667473; n = 1"}, "MAPK9": {"tested_on": "MAPK9", "conditions": "read-out: apparent Kd; compound concentrations: 100 nM and 1000 nM (sheet 'Samples'), CATDS: 0.107953199944472; n = 1"}, "MAPKAPK2": {"tested_on": "MAPKAPK2", "conditions": "read-out: apparent Kd; compound concentrations: 100 nM and 1000 nM (sheet 'Samples'), CATDS: 0.17502946768032501; n = 1"}, "NQO1": {"tested_on": "NQO1", "conditions": "read-out: apparent Kd; compound concentrations: 100 nM and 1000 nM (sheet 'Samples'), CATDS: 8.60735929712554E-2; n = 1"}, "TNIK": {"tested_on": "TNIK", "conditions": "read-out: apparent Kd; compound concentrations: 100 nM and 1000 nM (sheet 'Samples'), CATDS: 0.13491621958450101; n = 1"}, "CDK7": {"tested_on": "CDK7", "conditions": "read-out: apparent Kd; compound concentrations:100 nM and 1000 nM (sheet 'Samples'); n = 1"}, "ERCC2": {"tested_on": "ERCC2", "conditions": "read-out: apparent Kd; compound concentrations:100 nM and 1000 nM (sheet 'Samples'); n = 1"}, "FER": {"tested_on": "FER", "conditions": "read-out: apparent Kd; compound concentrations:100 nM and 1000 nM (sheet 'Samples'); n = 1"}, "HSP90B1": {"tested_on": "HSP90B1", "conditions": "read-out: apparent Kd; compound concentrations:100 nM and 1000 nM (sheet 'Samples'); n = 1"}, "TNK2": {"tested_on": "TNK2", "conditions": "read-out: apparent Kd; compound concentrations:100 nM and 1000 nM (sheet 'Samples'); n = 1"}, "CDC42BPB": {"tested_on": "CDC42BPB", "conditions": "read-out: apparent Kd, compound concentrations: 100 nM and 1000 nM (sheet 'Samples'), n = 1"}, "CIT": {"tested_on": "CIT", "conditions": "read-out: apparent Kd; compound concentrations: 100 nM and 1000 nM (sheet 'Samples'), CATDS: 0.106368492262706; n = 1"}, "CLK1": {"tested_on": "CLK1", "conditions": "read-out: apparent Kd; compound concentrations: 100 nM and 1000 nM (sheet 'Samples'), CATDS: 0.214527954353402; n = 1"}, "CLK4": {"tested_on": "CLK4", "conditions": "read-out: apparent Kd; compound concentrations: 100 nM and 1000 nM (sheet 'Samples'), CATDS: 0.24205596503661; n = 1"}, "MARK3": {"tested_on": "MARK3", "conditions": "read-out: apparent Kd; compound concentrations: 100 nM and 1000 nM (sheet 'Samples'), CATDS: 9.9321002689151103E-2; n = 1"}, "MELK": {"tested_on": "MELK", "conditions": "read-out: apparent Kd; compound concentrations: 100 nM and 1000 nM (sheet 'Samples'), CATDS: 9.4221597644958896E-2; n = 1"}, "PHKG2": {"tested_on": "PHKG2", "conditions": "read-out: apparent Kd; compound concentrations: 100 nM and 1000 nM (sheet 'Samples'), CATDS: 0.61617859145014098; n = 1"}, "CDC42BPA": {"tested_on": "CDC42BPA", "conditions": "read-out: apparent Kd; compound concentrations: 100 nM and 1000 nM (sheet 'Samples'), CATDS: 6.9468579457902302E-2; n = 1"}, "PKN1": {"tested_on": "PKN1", "conditions": "read-out: apparent Kd; compound concentrations: 100 nM and 1000 nM (sheet 'Samples'), CATDS: 6.0218156247889197E-2; n = 1"}, "PRKACA": {"tested_on": "PRKACA", "conditions": "read-out: apparent Kd; compound concentrations: 100 nM and 1000 nM (sheet 'Samples'), CATDS: 0.135293982303474; n = 1"}, "PRKACB": {"tested_on": "PRKACB", "conditions": "read-out: apparent Kd; compound concentrations: 100 nM and 1000 nM (sheet 'Samples'), CATDS: 0.11075307193468301; n = 1"}, "PRKG1": {"tested_on": "PRKG1", "conditions": "read-out: apparent Kd; compound concentrations: 100 nM and 1000 nM (sheet 'Samples'), CATDS: 7.6658344406139403E-2; n = 1"}, "PRKX": {"tested_on": "PRKX", "conditions": "read-out: apparent Kd; compound concentrations: 100 nM and 1000 nM (sheet 'Samples'), CATDS: 6.23454867877557E-2; n = 1"}, "ROCK1": {"tested_on": "ROCK1", "conditions": "read-out: apparent Kd; compound concentrations: 100 nM and 1000 nM (sheet 'Samples'), CATDS: 0.22662167781686399; n = 1"}, "ROCK2": {"tested_on": "ROCK2", "conditions": "read-out: apparent Kd; compound concentrations: 100 nM and 1000 nM (sheet 'Samples'), CATDS: 0.23262842536730999; n = 1"}, "FLT4": {"tested_on": "FLT4", "conditions": "read-out: apparent Kd; compound concentrations: 100 nM and 1000 nM (sheet 'Samples'), CATDS: 0.57222186491760196; n = 1"}, "PLK1": {"tested_on": "PLK1", "conditions": "read-out: apparent Kd; compound concentrations: 100 nM and 1000 nM (sheet 'Samples'), CATDS: 0.18184890704530299; n = 1"}, "RIPK2": {"tested_on": "RIPK2", "conditions": "read-out: apparent Kd; compound concentrations: 100 nM and 1000 nM (sheet 'Samples'), CATDS: 0.227728306624736; n = 1"}, "[1]": {"conditions": "compound concentrations:100 nM and 1000 nM (sheet 'Samples')"}}, "note": "Where two headings read alike, the source gives them in different places."}
{"molecule": "CCn1c(-c2ccccn2)nc2cnccc21", "note": "[SB-736398]", "values": [{"measurement": "potency estimated from few doses", "setting": "CDC42; compound concentrations: 100 nM and 1000 nM (sheet 'Samples'), CATDS: 0.328417840290395", "result": 1930, "unit": "nM"}, {"measurement": "potency estimated from few doses", "setting": "CDK6", "result": 1630, "unit": "nM"}, {"measurement": "potency estimated from few doses", "setting": "MAP2K1", "result": 2100, "unit": "nM"}]}
{"molecule": "N#Cc1ccc2c(-c3ccnc(NC4CC4)n3)c(-c3ccc(F)cc3)nn2c1", "note": "[GW561436X]", "values": [{"measurement": "potency estimated from few doses", "setting": "CDC42BPG; CATDS: 0.104980182660456", "result": 1180, "unit": "nM"}, {"measurement": "potency estimated from few doses", "setting": "GAK; compound concentrations: 100 nM and 1000 nM (sheet 'Samples'), CATDS: 0.13668141663723599", "result": 650, "unit": "nM"}, {"measurement": "potency estimated from few doses", "setting": "MAPK10", "result": 775, "unit": "nM"}, {"measurement": "potency estimated from few doses", "setting": "MAPK14", "result": 356, "unit": "nM"}, {"measurement": "potency estimated from few doses", "setting": "MAPK9", "result": 1100, "unit": "nM"}, {"measurement": "potency estimated from few doses", "setting": "MAPKAPK2", "result": 417, "unit": "nM"}, {"measurement": "potency estimated from few doses", "setting": "NQO1", "result": 2220, "unit": "nM"}, {"measurement": "potency estimated from few doses", "setting": "TNIK", "result": 667, "unit": "nM"}]}
{"molecule": "COC(=O)c1cccc(NC(=O)NCCNc2ccnc(Nc3ccc(F)cc3)n2)c1", "note": "[GSK1379883A]", "values": [{"measurement": "potency estimated from few doses", "setting": "CDC42; compound concentrations: 100 nM and 1000 nM (sheet 'Samples'), CATDS: 1", "result": 1560, "unit": "nM"}]}
{"molecule": "Cc1ccc2c(-c3ccnc(Nc4ccc(C(F)(F)F)cc4)n3)cnn2n1", "note": "[GW819776X]", "values": [{"measurement": "potency estimated from few doses", "setting": "CDC42; [1]", "result": 1650, "unit": "nM"}, {"measurement": "potency estimated from few doses", "setting": "CDK7", "result": 1750, "unit": "nM"}, {"measurement": "potency estimated from few doses", "setting": "ERCC2", "result": 898, "unit": "nM"}, {"measurement": "potency estimated from few doses", "setting": "FER", "result": 1180, "unit": "nM"}, {"measurement": "potency estimated from few doses", "setting": "GAK; [1]", "result": 1400, "unit": "nM"}, {"measurement": "potency estimated from few doses", "setting": "HSP90B1", "result": 99.9, "unit": "nM"}, {"measurement": "potency estimated from few doses", "setting": "TNK2", "result": 1050, "unit": "nM"}]}
{"molecule": "FC1=CC(C3=NC2=CC(OC)=C(OC)C=C2C(N[C@H]4[C@H]([C@](C)(O)C)CNC4)=N3)=C(O)C=C1.Cl.Cl", "note": "[CCT241533]", "values": [{"measurement": "potency estimated from few doses", "setting": "CDC42BPB; CATDS: 0.117626319285852", "result": 1010, "unit": "nM"}, {"measurement": "potency estimated from few doses", "setting": "CIT", "result": 1490, "unit": "nM"}, {"measurement": "potency estimated from few doses", "setting": "CLK1", "result": 163, "unit": "nM"}, {"measurement": "potency estimated from few doses", "setting": "CLK4", "result": 121, "unit": "nM"}, {"measurement": "potency estimated from few doses", "setting": "MARK3", "result": 2010, "unit": "nM"}, {"measurement": "potency estimated from few doses", "setting": "MELK", "result": 2590, "unit": "nM"}, {"measurement": "potency estimated from few doses", "setting": "PHKG2", "result": 20.8, "unit": "nM"}]}
{"molecule": "NCCCC(NC(=O)c1cc(Br)c(-c2ccnc3[nH]ccc23)s1)c1ccccc1.NCCCC(NC(=O)c1cc(Br)c(-c2ccnc3[nH]ccc23)s1)c1ccccc1.O=C(O)C(F)(F)F.O=C(O)C(F)(F)F", "note": "(stereo not shown) [GSK1287544A]", "values": [{"measurement": "potency estimated from few doses", "setting": "CDC42BPA", "result": 735, "unit": "nM"}, {"measurement": "potency estimated from few doses", "setting": "CDC42BPB; CATDS: 0.12045997656794601", "result": 111, "unit": "nM"}, {"measurement": "potency estimated from few doses", "setting": "CDC42BPG; CATDS: 0.15429937992002599", "result": 65, "unit": "nM"}, {"measurement": "potency estimated from few doses", "setting": "PKN1", "result": 1750, "unit": "nM"}, {"measurement": "potency estimated from few doses", "setting": "PRKACA", "result": 85.3, "unit": "nM"}, {"measurement": "potency estimated from few doses", "setting": "PRKACB", "result": 137, "unit": "nM"}, {"measurement": "potency estimated from few doses", "setting": "PRKG1", "result": 465, "unit": "nM"}, {"measurement": "potency estimated from few doses", "setting": "PRKX", "result": 1370, "unit": "nM"}, {"measurement": "potency estimated from few doses", "setting": "ROCK1", "result": 33.3, "unit": "nM"}, {"measurement": "potency estimated from few doses", "setting": "ROCK2", "result": 31.9, "unit": "nM"}]}
{"molecule": "COc1cc2nccc(Nc3ccc(OCc4ccc(NC(C)=O)cc4)cc3)c2cc1OC.Cl", "note": "[GW440135A]", "values": [{"measurement": "potency estimated from few doses", "setting": "CDC42BPG; CATDS: 0.22924434609497199", "result": 1070, "unit": "nM"}, {"measurement": "potency estimated from few doses", "setting": "FLT4", "result": 185, "unit": "nM"}, {"measurement": "potency estimated from few doses", "setting": "PLK1", "result": 2130, "unit": "nM"}, {"measurement": "potency estimated from few doses", "setting": "RIPK2", "result": 1090, "unit": "nM"}]}
